Inconclusive results are not listed. Activity calls are given as the source filed them. Unless noted, the call rests on the fitted dose curve; in most records, active means well fitted curve in the direction sought with a large enough effect in the repeat runs; inconclusive means weak or mixed curves; inactive means no such curve, though single readings can be large; an effect the other way counts as inactive or inconclusive.
Columns and labels:
[1] = qHTS assay to identify small molecule agonists of the sonic hedgehog signaling (Shh) pathway (AID 1259368; calls by dose curve;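 further: NIH/3T3-derived 3T3Gli1-Luc cells carrying a stable Gli1-driven firefly luciferase reporter; series mostly up to about 92 µM; nearly all actives have a fitted effect of over 15% in size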)
How it was run: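 Cells of a mouse NIH/3T3 clone stably expressing luciferase under the Gli1 transcriptional response element are exposed to test chemicals for 24 hr at 37 C. Pathway activation is detected as a rise in luminescence.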

[2] = qHTS assay to identify small molecule antagonists of the sonic hedgehog signaling (Shh) pathway (AID 1259369; calls by dose curve; further: nearly all actives have a fitted effect of over 45% in size; further: potency means the concentration at half of the fitted maximal effect)
How it was run: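 Cells are plated and held 4hr at 37 C, compounds (DMSO) are pinned in, conditioned medium is added to stimulate the pathway, and after 24hr luciferase reagent is added for 30min before luminescence is read.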

[3] = biological target: Estrogen receptor beta (Homo sapiens) (UniProt Q92731); assay: qHTS assay to identify small molecule agonists of the estrogen receptor beta (ER-beta) signaling pathway (AID 1259377; active means well fitted activation curve with a large enough effect in the signal ratio in the repeat runs, not every such curve was filed as active; the % refers to the signal ratio)
How it was run: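 ER-beta-UAS-bla HEK293T (GripTite) cells carrying a UAS-driven beta-lactamase reporter, in medium with 2% charcoal-stripped FBS, were exposed to compounds for 16 hr at 37C; LiveBLAzer B/G FRET substrate was then added and fluorescence read after 2 hours at room temperature.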

[4] = biological target: Estrogen receptor beta (Homo sapiens) (UniProt Q92731); assay: qHTS assay to identify small molecule antagonists of the estrogen receptor beta (ER-beta) signaling pathway (AID 1259378; active means well fitted inhibition curve with a large enough effect in the signal ratio in the repeat runs, not every such curve was filed as active; the % refers to the signal ratio)
How it was run: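 Antagonist mode: compounds added to beta-lactamase reporter HEK293T ER-beta-UAS cells stimulated with E2 (1nM final), 16 hr at 37C. LiveBLAzer B/G FRET substrate, 2 hours room temperature, fluorescence read-out.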

[5] = qHTS assay to identify small molecule agonists of the androgen receptor (AR) signaling pathway in the presence of an antagonist - cell viability counter screen (AID 1259379);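 further: MDA-kb2 human breast cancer cells carrying an MMTV luciferase reporter; series mostly up to about 92 µM; nearly all actives have a fitted effect of over 25% in size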
How it was run: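 Cytotoxicity is assessed by CellTiter-Fluor in MDA-kb2 cells carrying an MMTV-driven luciferase reporter. Cells receive 3.0uM nilutamide plus compounds at 15 concentrations and incubate 16 hr at 37C without CO2 before fluorescence reading.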

[6] = qHTS assay to identify small molecule agonists of the estrogen receptor beta (ER-beta) signaling pathway - cell viability counter screen (AID 1259380); further: nearly all actives have a fitted effect of over 30% in size
How it was run: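 Cytotoxicity is measured in parallel with the reporter screen: after 16 hr compound exposure at 37C and a 2 hr LiveBLAzer step, CellTiter-Glo is added to the same ER-beta-UAS-bla HEK293T wells and luminescence read after 30 min.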

[7] = biological target: Androgen receptor (Homo sapiens) (UniProt P10275); assay: qHTS assay to identify small molecule agonists of the androgen receptor (AR) signaling pathway in the presence of an antagonist (AID 1259381; calls by dose curve; further: nearly all actives have a fitted effect of over 15% in size)
How it was run: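 Agonist-mode confirmation screen: human MDA-kb2 cells stably expressing luciferase under an MMTV promoter bearing AR and GR response elements, co-treated with 3.0uM nilutamide (final). Luminescence measured after 16hr compound incubation.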

[8] = qHTS assay to identify small molecule antagonists of the estrogen receptor beta (ER-beta) signaling pathway - cell viability counter screen (AID 1259382); further: series mostly up to about 92 µM; nearly all actives have a fitted effect of over 55% in size
How it was run: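 Cytotoxicity counter screen multiplexed with the beta-lactamase antagonist assay: GripTite HEK293T ER-beta-bla cells were treated 16 hr with test chemicals in the presence of 1nM 17-beta-estradiol, and viability was measured by CellTiter-Glo.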

[9] = biological target: Estrogen receptor (Homo sapiens) (UniProt P03372); assay: qHTS assay to identify small molecule agonists of the estrogen receptor alpha (ER-alpha) signaling pathway in the presence of an antagonist (AID 1259383; calls by dose curve; further: top concentration of the series differs between compounds; nearly all actives have a fitted effect of over 15% in size)
How it was run: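 Agonist-mode confirmation in the presence of the ER antagonist ICI-182,780 at 10.0nM final. Breast-derived VM7Luc4E2 reporter cells were exposed to compounds for 22hr, and ERE-driven luciferase was quantified by luminescence.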

[10] = qHTS assay to identify small molecule agonists or antagonists of the thyroid stimulating hormone receptor (TSHR) signaling pathway - wild type cell line counter screen (AID 1259384; calls by dose curve)
How it was run: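 Counter screen in untransfected Hek293: compounds (15-point titration, triplicate) plus phosphodiesterase inhibitor Ro20-1724 added after 18 h plating; 30 min RT. Intracellular cAMP via competitive d2/cryptate immunoassay, 1 h incubation.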

[11] = biological target: Thyrotropin receptor (Homo sapiens) (UniProt P16473); assay: qHTS assay to identify small molecule antagonists of the thyroid stimulating hormone receptor (TSHR) signaling pathway (AID 1259385; calls by dose curve; further: nearly all actives have a fitted effect of over 20% in size)
How it was run: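 Antagonist mode: compound-treated TSHR-expressing HEK293 cells were stimulated with 1.5 ng/mL TSH (final) in presence of Ro20-1724 for 30 min at RT. HTRF cAMP detection after 1 h; each compound tested at 15 concentrations, triplicate.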

[12] = qHTS assay to identify small molecule agonists of the estrogen receptor alpha (ER-alpha) signaling pathway in the presence of an antagonist - cell viability counter screen (AID 1259386);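 further: series mostly up to about 92 µM; cells exposed to compounds for 22 h at 37 °C before the viability read; nearly all actives have a fitted effect of over 30% in size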
How it was run: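 Cytotoxicity was measured in parallel with the ERE-luciferase agonist screen, in the same wells. The cells were VM7Luc4E2, which endogenously express ER-alpha, and treatment was with compounds plus 10.0nM ICI-182,780 for 22hr.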

[13] = biological target: Progesterone receptor (Homo sapiens) (UniProt P06401); assay: qHTS assay to identify small molecule agonists of the progesterone receptor (PR) signaling pathway (AID 1346784; calls by dose curve; further: nearly all actives have a fitted effect of over 30% in size)
How it was run: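 PR-UAS-bla HEK 293T cells carrying a UAS-driven beta-lactamase reporter were seeded in medium with 2% charcoal-stripped FBS, preincubated 6 hr at 37C, then exposed to compounds in DMSO for 16 hr; agonism was read by LiveBLAzer B/G FRET fluorescence.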

[14] = biological target: Progesterone receptor (Homo sapiens) (UniProt P06401); assay: qHTS assay to identify small molecule antagonists of the progesterone receptor (PR) signaling pathway (AID 1346795; active means well fitted inhibition curve with a large enough effect in the signal ratio in the repeat runs, not every such curve was filed as active; the % refers to the signal ratio)
How it was run: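 PR-UAS-bla HEK293T cells carrying a UAS-driven beta-lactamase reporter were plated in medium with 2% charcoal-stripped FBS and rested 6 hr at 37C. Compounds were added with 1 nM R5020 (final) for 16 hr, then FRET substrate loaded 2 hr at room temperature.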

[15] = qHTS assay to identify small molecule antagonists of the progesterone receptor (PR) signaling pathway - cell viability counter screen (AID 1346798); further: nearly all actives have a fitted effect of over 50% in size; further: potency means the concentration at half of the fitted maximal effect
How it was run: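 PR-UAS-bla HEK293T cells in medium with 2% charcoal-stripped FBS were treated with compounds plus R5020 for 16 hr at 37C. Cell viability was then read by CellTiter-Glo luminescence after 30 min at room temperature in the same wells.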

[16] = qHTS assay to identify small molecule agonists of the progesterone receptor (PR) signaling pathway - cell viability counter screen (AID 1346799; calls by dose curve; further: nearly all actives have a fitted effect of over 45% in size)
How it was run: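 PR-UAS-bla HEK293T cells, 3,000 per well in medium with 2% charcoal-stripped FBS, were preincubated 6 hr at 37C, then exposed to compounds for 16 hr; viability was read as CellTiter-Glo luminescence after 30 min at room temperature.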

[17] = qHTS assay to identify small molecule antagonists of the TGF-beta/Smad signaling pathway - cell viability counter screen (AID 1346824); further: nearly all actives have a fitted effect of over 50% in size
How it was run: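 Cytotoxicity counter-screen run in the same wells as the beta-lactamase Smad reporter read: CellTiter-Glo luminescence after 30 min at room temperature. HEK 293T SBE-bla cells had 5 hr compound exposure at 37 C with TGF-beta1 (0.25 ng/mL stock).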

[18] = qHTS assay to identify small molecule agonists of the TGF-beta/Smad signaling pathway - cell viability counter screen (AID 1346829); further: top concentration of the series differs between compounds; nearly all actives have a fitted effect of over 45% in size
How it was run: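 Luminescence from CellTiter-Glo, read after a 30 min room-temperature incubation, gives cell viability of SBE-bla HEK 293T cells treated 5 hr with compounds at 37 C.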

[19] = qHTS assay to identify small molecule agonists of the TGF-beta/Smad signaling pathway (AID 1346859; active means well fitted activation curve with a large enough effect in the signal ratio in the repeat runs, not every such curve was filed as active; the % refers to the signal ratio; further: series mostly up to about 77 µM)
How it was run: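 HEK 293T cells stably carrying a beta-lactamase reporter driven by the Smad binding element were seeded overnight, exposed to DMSO-dissolved compounds for 5 hr at 37 C, 5% CO2, then loaded with FRET substrate for 2 hr at room temperature.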

[20] = biological target: Thyrotropin-releasing hormone receptor (Homo sapiens) (UniProt P34981); assay: qHTS assay to identify small molecule antagonists of the thyrotropin-releasing hormone receptor (TRHR) signaling pathway (AID 1346877; active means well fitted inhibition curve with a large enough effect in the repeat runs, not every such curve was filed as active; further: series mostly up to about 51 µM)
How it was run: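 Antagonism is measured as suppression of the calcium response to 1 nM TRH in TRHR-HEK293 cells that have been dye-loaded for 2 h at 37 °C after overnight plating. Each compound is tested at 15 concentrations in triplicate.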

Measured: Potency

Chain of Estrogen receptor beta (Homo sapiens) (Q92731 whole entry, looked up): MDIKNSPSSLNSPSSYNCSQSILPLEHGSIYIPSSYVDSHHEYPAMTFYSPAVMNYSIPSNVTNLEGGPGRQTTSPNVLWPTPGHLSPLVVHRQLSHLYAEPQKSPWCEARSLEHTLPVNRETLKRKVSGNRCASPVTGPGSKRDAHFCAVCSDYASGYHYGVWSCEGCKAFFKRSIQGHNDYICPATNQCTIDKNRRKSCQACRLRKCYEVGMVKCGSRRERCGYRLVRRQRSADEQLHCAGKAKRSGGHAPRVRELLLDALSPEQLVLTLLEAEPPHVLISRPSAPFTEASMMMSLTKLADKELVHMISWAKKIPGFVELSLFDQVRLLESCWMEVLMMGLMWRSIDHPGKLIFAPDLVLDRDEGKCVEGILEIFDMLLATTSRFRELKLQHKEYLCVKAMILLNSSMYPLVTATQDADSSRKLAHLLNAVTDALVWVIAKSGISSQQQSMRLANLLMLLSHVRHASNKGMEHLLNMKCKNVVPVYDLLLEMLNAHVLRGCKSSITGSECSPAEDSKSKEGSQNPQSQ
Chain of Progesterone receptor (Homo sapiens) (P06401 whole entry, looked up): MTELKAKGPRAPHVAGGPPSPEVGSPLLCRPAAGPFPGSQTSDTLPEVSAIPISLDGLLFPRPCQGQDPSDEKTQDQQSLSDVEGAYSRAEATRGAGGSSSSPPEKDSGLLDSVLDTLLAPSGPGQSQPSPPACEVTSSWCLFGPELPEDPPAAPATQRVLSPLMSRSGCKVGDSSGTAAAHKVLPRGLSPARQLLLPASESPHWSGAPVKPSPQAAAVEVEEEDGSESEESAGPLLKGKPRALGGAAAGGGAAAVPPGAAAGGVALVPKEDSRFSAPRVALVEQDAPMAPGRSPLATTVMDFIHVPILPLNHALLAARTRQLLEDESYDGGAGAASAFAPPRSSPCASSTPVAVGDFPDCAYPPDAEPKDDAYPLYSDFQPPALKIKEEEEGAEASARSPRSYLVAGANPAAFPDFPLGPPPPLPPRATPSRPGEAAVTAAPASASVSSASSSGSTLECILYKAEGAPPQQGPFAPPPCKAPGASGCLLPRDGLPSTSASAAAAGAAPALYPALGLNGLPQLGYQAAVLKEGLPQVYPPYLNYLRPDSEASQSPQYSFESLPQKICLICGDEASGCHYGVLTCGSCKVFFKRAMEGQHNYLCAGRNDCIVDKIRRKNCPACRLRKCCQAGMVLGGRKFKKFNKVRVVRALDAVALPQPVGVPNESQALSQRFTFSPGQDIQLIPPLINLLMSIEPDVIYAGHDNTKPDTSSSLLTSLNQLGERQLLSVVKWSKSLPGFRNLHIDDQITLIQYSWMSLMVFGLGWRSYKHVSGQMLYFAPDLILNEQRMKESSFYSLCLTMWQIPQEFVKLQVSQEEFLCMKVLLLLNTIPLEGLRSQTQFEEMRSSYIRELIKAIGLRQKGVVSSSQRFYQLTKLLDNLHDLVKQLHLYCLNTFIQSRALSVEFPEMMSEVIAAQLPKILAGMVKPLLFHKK
Chain of Estrogen receptor (Homo sapiens) (P03372 whole entry, looked up): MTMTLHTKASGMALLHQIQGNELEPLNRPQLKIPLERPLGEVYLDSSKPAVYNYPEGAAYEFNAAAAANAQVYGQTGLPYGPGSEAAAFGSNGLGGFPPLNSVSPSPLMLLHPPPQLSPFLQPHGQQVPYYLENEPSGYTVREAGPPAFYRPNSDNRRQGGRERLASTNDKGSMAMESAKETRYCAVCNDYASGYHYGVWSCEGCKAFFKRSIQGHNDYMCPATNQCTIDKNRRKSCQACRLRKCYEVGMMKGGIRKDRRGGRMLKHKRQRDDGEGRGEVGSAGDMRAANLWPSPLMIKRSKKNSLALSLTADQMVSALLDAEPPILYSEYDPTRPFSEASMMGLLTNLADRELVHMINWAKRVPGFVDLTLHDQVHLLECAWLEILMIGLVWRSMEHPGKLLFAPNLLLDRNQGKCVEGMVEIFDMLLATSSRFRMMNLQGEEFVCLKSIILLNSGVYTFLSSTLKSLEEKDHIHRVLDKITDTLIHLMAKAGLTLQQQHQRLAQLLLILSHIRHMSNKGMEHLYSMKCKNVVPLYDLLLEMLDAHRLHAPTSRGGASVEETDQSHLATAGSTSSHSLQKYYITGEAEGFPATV
Chain of Androgen receptor (Homo sapiens) (P10275 whole entry, looked up): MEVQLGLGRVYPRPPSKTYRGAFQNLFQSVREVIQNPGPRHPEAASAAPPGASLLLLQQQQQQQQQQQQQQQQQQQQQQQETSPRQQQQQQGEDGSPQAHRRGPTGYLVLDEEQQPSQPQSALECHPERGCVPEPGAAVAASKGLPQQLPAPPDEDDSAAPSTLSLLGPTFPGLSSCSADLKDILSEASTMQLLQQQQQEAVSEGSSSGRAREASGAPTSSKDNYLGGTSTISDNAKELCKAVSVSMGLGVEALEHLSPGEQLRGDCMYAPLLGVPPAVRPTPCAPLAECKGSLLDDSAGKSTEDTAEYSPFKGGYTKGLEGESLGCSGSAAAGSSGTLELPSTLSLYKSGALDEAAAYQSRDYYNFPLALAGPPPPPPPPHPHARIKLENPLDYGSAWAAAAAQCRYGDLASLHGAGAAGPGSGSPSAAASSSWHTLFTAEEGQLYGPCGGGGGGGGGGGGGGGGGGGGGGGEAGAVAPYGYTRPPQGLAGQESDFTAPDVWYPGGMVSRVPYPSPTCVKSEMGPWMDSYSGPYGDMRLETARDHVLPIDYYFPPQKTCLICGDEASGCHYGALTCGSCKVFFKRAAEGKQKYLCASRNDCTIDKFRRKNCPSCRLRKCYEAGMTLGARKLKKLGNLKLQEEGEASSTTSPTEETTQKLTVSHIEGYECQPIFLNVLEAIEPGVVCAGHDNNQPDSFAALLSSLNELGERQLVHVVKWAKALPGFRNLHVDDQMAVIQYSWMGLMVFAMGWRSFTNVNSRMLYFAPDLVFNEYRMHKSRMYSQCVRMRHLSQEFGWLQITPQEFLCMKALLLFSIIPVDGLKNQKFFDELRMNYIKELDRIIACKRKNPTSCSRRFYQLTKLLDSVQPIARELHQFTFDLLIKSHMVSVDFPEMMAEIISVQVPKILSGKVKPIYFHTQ
Chain of Thyrotropin-releasing hormone receptor (Homo sapiens) (P34981 whole entry, looked up): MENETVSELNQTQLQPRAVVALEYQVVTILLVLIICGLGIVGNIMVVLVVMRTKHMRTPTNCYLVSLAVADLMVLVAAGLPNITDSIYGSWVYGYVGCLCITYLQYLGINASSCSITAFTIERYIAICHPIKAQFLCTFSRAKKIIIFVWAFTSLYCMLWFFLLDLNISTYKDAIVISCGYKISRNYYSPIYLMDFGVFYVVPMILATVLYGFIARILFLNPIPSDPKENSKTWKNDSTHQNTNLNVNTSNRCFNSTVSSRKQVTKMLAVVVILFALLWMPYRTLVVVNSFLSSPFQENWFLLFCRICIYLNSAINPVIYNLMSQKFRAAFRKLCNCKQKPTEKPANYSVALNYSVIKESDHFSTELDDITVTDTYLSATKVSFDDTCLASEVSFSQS
Chain of Thyrotropin receptor (Homo sapiens) (P16473 whole entry, looked up): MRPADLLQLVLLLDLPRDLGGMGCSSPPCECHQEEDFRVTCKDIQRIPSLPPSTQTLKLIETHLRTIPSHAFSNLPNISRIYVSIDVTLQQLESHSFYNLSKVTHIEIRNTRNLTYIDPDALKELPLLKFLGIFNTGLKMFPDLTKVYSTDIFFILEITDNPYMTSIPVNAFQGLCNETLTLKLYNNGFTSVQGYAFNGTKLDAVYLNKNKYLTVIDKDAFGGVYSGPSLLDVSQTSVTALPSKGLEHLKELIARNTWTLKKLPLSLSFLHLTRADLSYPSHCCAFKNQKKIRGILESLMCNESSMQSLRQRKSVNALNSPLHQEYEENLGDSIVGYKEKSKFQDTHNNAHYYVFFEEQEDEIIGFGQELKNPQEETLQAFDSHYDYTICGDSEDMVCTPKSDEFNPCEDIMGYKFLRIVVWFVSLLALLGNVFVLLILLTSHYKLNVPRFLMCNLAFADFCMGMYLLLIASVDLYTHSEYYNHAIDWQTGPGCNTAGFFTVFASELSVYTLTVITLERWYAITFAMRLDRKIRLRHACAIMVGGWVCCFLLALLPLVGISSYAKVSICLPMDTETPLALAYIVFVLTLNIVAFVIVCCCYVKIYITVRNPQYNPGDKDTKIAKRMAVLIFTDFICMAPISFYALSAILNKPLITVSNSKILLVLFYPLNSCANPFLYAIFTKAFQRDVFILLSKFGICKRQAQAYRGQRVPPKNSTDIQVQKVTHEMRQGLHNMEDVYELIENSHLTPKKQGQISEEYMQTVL

O=C(c1ccc(Cl)cc1)c1ccc(Cl)cc1
inactive: [1] | [2] | [3] | [4] | [5] | [6] | [7] | [8] | [9] | [10] | [11] | [12] | [13] | [14] | [15] | [16] | [17] | [18] | [19] | [20]

NCCOCCOCCN
inactive: [1] | [2] | [3] | [4] | [5] | [7] | [10] | [11] | [12] | [17] | [18] | [19] | [20]
active: [15] 15.4 µM

O=[N+]([O-])c1ccccc1CCO
inactive: [1] | [2] | [3] | [4] | [5] | [6] | [8] | [10] | [12] | [13] | [14] | [15] | [16] | [17] | [18] | [19] | [20]

Clc1cccc(C(c2ccc3nc[nH]c3c2)n2ccnc2)c1 (stereo not given)
inactive: [1] | [2] | [3] | [4] | [5] | [7] | [8] | [9] | [12] | [13] | [14] | [15] | [16] | [17] | [18] | [19] | [20]

CCOc1ccc2c(c1)C(C)CC(C)(C)N2 (stereo not given)
inactive: [1] | [2] | [3] | [4] | [5] | [7] | [8] | [10] | [11] | [12] | [15] | [16] | [17] | [18] | [19] | [20]

CC(O)CN (stereo not given)
inactive: [1] | [2] | [3] | [4] | [5] | [6] | [8] | [9] | [10] | [12] | [14] | [15] | [16] | [17] | [18] | [19] | [20]

O=C(O)c1ccc2cc(O)ccc2c1
inactive: [1] | [2] | [3] | [4] | [5] | [6] | [8] | [9] | [12] | [13] | [14] | [15] | [16] | [17] | [18] | [19] | [20]

c1ccc(CN(Cc2ccccc2)Cc2ccccc2)cc1
inactive: [1] | [2] | [3] | [5] | [8] | [10] | [12] | [13] | [15] | [16] | [17] | [18] | [19] | [20]

COc1cccc([C@H](O)C2CCN(CCc3ccc(F)cc3)CC2)c1OC
inactive: [1] | [3] | [4] | [8] | [9] | [10] | [11] | [12] | [14] | [15] | [16] | [17] | [18] | [19] | [20]
active: [2] 54.5 µM

CC(=O)OCC(=O)[C@@]1(O)CC[C@H]2[C@@H]3CCC4=CC(=O)C=C[C@]4(C)[C@@]3(F)[C@@H](O)C[C@@]21C
inactive: [1] | [2] | [4] | [5] | [6] | [8] | [10] | [11] | [12] | [16] | [17] | [18] | [19] | [20]

CC(C)=CCC[C@H](C)CCO
inactive: [1] | [2] | [3] | [4] | [6] | [8] | [9] | [10] | [11] | [12] | [13] | [14] | [15] | [16] | [17] | [18] | [19] | [20]

O=c1c2ccccc2oc2ccccc12
inactive: [1] | [2] | [4] | [5] | [6] | [8] | [9] | [10] | [11] | [12] | [13] | [14] | [15] | [16] | [17] | [18] | [19] | [20]

CC1(C)CC(O)CC(C)(C)N1[O]
inactive: [1] | [2] | [3] | [4] | [6] | [8] | [9] | [10] | [12] | [13] | [14] | [15] | [16] | [17] | [18] | [19] | [20]

Nc1ncnc2c1ncn2[C@@H]1O[C@H](CO)[C@@H](O)[C@H]1O
inactive: [1] | [2] | [3] | [5] | [6] | [8] | [9] | [10] | [11] | [12] | [13] | [15] | [16] | [17] | [18] | [19] | [20]

Cc1c(-c2cccnc2)c2ccccc2n1CCCCC(=O)O
inactive: [1] | [2] | [4] | [5] | [6] | [8] | [10] | [11] | [12] | [13] | [15] | [16] | [17] | [18] | [20]

CCCCCO
inactive: [1] | [2] | [4] | [5] | [6] | [8] | [9] | [10] | [11] | [12] | [13] | [14] | [15] | [16] | [17] | [18] | [19] | [20]
